# From PubChem BioAssay (EPA / NIEHS)
# Records with an inconclusive call do not appear. The source holds several records for some structures; these can differ, active in one and inactive in another. Calls of active or inactive are those of the source. Rule for the calls, unless noted: active = hit-call score of the fitted dose curve at least 0.9, where 1 is the maximum; inconclusive = response in the unintended direction; inactive = score below 0.9.
# Columns and labels:
# [1] = target: Estrogen receptor beta (Homo sapiens) (UniProt Q92731); assay: OT_ER_ERbERb_1440: Odyssey Thera (OT) 24-hour HEK293T Protein-Complementation Assay for Estrogen Receptor-beta/-beta Homodimer (AID 2283380);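 note: fluorescence gain from ER beta LBD homodimer complementation read by laser scanning cytometry; scored as signal increase over DMSO baseline for both agonists and antagonists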
# Procedure, shortened: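 Fluorescence increase, nuclear for agonists or whole-cell for antagonists, relative to DMSO vehicle, quantified by laser scanning cytometer after fixation and Draq5 staining. Readout from 24 h treatment of HEK293T cells carrying complementation-paired ER beta LBD (aa 310-547).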
# [2] = target: Estrogen receptor (Homo sapiens) (UniProt P03372); assay: OT_ERa_GFPERaERE_0480: Odyssey Thera (OT) 8-hour HeLa Transcription Induction Assay for Estrogen Receptor (AID 2283381; active = hit-call score of the fitted dose curve at least 0.9, where 1 is the maximum; inactive = score below 0.9)
# Procedure, shortened: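 Fluorescence microscopy with high-content image analysis measures ERE-driven GFP induction in HeLa cells at 8 h post-dose. Increases fitted against DMSO baseline.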
# [3] = target: Estrogen receptor (Homo sapiens) (UniProt P03372); assay: OT_ERa_GFPERaERE_0120: Odyssey Thera (OT) 2-hour HeLa Transcription Induction Assay for Estrogen Receptor (AID 2283382)
# Procedure, shortened: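 Fluorescence-microscopy images of the GFP-ERα/ERE reporter, scored by high-content image algorithms, give the readout. HeLa exposure lasted 2 h, and only signal increase over DMSO was fitted.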
# [4] = target: Bile acid receptor (Homo sapiens) (UniProt Q96RI1); assay: OT_FXR_FXRSRC1_0480: Odyssey Thera (OT) 8-hour HEK293T Protein-Complementation Assay for Farnesoid X receptor/SRC-1 Co-activator (AID 2283383)
# Procedure, shortened: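 Binding of FXR to coactivator SRC-1 was read as fluorescence from a reconstituted split reporter in HEK293T cells, 8 h after chemical addition. Only increases in signal versus DMSO were fit.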
# [5] = target: Bile acid receptor (Homo sapiens) (UniProt Q96RI1); assay: OT_FXR_FXRSRC1_1440: Odyssey Thera (OT) 24-hour HEK293T Protein-Complementation Assay for Farnesoid X receptor/SRC-1 Co-activator (AID 2283384)
# Procedure, shortened: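 Protein-fragment complementation: FXR and SRC-1 fused to reporter fragments that reassemble on interaction, read by fluorescence intensity. Human HEK293T cells measured 24 h post-dose; positive-direction fit versus DMSO.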
# [6] = target: Retinoic acid receptor RXR-alpha (Homo sapiens) (UniProt P19793); assay: OT_NURR1_NURR1RXRa_0480: Odyssey Thera (OT) 8-hour HEK293T Protein Complementation Assay for Nurr1/retinoid X receptor (RXR) (AID 2283385)
# Procedure, shortened: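 Interaction of Nurr1 with RXRα read as reconstituted reporter fluorescence in a HEK293T fragment-complementation system, 8 h post-treatment; increase over DMSO baseline analysed.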
# [7] = target: Peroxisome proliferator-activated receptor gamma (Homo sapiens) (UniProt P37231); assay: OT_PPARg_PPARgSRC1_0480: Odyssey Thera (OT) 8-hour Protein-Complementation Assay for Peroxisome Proliferator-activated Receptor Gamma / SRC-1 Co-activator (AID 2283387);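 note: nuclear to cytoplasmic split Venus YFP fluorescence ratio reporting PPARg SRC-1 interaction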
# Procedure, shortened: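 Split-YFP (IFP1/IFP2) PPARg/SRC-1 reporter, HEK293T, 37 °C, 5% CO2; 8 h compound; formaldehyde fix + Draq5; high-content imaging, N/C ratio, ≥350 cells/image, positive direction vs DMSO.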
# [8] = target: Peroxisome proliferator-activated receptor gamma (Homo sapiens) (UniProt P37231); assay: OT_PPARg_PPARgSRC1_1440: Odyssey Thera (OT) 24-hour Protein-Complementation Assay for Peroxisome Proliferator-activated Receptor Gamma/ SRC-1 Co-activator (AID 2283388);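 note: nuclear to cytoplasmic ratio of reconstituted Venus YFP fluorescence in fixed imaged cells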
# Procedure, shortened: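 Cells carrying the PPARg/SRC-1 fragment-complementation reporter receive compound for 24 hours, are fixed and counterstained with Draq5, then imaged. Increased nuclear relative to cytoplasmic YFP fluorescence above DMSO baseline indicates binding activity.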
# [9] = target: Retinoic acid receptor RXR-alpha (Homo sapiens) (UniProt P19793); assay: OT_NURR1_NURR1RXRa_1440: Odyssey Thera (OT) 24-hour HEK293T Protein Complementation Assay for Nurr1/retinoid X receptor (RXR) (AID 2283386)
# Procedure, shortened: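 Gain in fluorescence, fitted relative to DMSO, reflects Nurr1–RXRα association in HEK293T cells after 24 h dosing. Bait and prey are each linked to a reporter-protein fragment that reassembles on interaction.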
# [10] = target: Agonist Androgen Response Element (ARE), AR (gene 367) (UniProt P10275); assay: OT_AR_ARELUC_AG_1440: Odyssey Thera (OT) 24-hour CHO-K1 Luciferase Assay for Agonist Androgen Response Element (ARE) (AID 2283379)
# Procedure, shortened: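 Readout: luciferase bioluminescence from CHO-K1 ARE-luc cells, measured 24 h post-dosing; agonism = increased mean luminescence vs DMSO controls, fitted in positive direction.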
# Sequence of Estrogen receptor beta (Homo sapiens) (Q92731 whole entry, looked up, the tested form may be a part): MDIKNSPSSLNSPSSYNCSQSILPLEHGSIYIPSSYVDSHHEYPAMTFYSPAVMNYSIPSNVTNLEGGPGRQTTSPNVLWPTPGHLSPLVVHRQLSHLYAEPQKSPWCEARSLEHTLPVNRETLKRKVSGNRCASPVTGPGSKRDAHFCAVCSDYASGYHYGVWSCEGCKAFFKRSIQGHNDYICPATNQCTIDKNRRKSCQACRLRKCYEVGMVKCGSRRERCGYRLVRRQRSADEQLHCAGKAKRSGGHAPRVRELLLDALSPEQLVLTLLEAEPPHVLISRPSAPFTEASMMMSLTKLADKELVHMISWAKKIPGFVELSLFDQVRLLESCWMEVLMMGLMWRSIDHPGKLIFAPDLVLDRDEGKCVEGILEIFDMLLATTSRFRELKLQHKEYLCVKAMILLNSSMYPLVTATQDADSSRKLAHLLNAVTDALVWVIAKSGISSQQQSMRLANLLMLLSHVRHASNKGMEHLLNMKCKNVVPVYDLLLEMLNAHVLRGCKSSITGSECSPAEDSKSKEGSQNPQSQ
# Sequence of Retinoic acid receptor RXR-alpha (Homo sapiens) (P19793 whole entry, looked up, the tested form may be a part): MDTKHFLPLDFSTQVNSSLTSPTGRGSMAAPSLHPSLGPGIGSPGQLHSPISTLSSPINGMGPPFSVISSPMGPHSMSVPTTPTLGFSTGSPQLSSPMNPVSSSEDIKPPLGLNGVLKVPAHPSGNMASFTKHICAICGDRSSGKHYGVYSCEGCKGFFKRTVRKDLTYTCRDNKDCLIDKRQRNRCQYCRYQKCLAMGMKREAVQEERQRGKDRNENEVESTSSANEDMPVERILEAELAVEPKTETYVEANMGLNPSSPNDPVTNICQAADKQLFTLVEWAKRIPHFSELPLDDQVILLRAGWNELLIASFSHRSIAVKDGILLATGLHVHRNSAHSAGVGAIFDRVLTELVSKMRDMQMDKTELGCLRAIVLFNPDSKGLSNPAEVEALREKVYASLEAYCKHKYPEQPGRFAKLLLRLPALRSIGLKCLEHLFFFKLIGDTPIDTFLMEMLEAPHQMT
# Sequence of Estrogen receptor (Homo sapiens) (P03372 whole entry, looked up): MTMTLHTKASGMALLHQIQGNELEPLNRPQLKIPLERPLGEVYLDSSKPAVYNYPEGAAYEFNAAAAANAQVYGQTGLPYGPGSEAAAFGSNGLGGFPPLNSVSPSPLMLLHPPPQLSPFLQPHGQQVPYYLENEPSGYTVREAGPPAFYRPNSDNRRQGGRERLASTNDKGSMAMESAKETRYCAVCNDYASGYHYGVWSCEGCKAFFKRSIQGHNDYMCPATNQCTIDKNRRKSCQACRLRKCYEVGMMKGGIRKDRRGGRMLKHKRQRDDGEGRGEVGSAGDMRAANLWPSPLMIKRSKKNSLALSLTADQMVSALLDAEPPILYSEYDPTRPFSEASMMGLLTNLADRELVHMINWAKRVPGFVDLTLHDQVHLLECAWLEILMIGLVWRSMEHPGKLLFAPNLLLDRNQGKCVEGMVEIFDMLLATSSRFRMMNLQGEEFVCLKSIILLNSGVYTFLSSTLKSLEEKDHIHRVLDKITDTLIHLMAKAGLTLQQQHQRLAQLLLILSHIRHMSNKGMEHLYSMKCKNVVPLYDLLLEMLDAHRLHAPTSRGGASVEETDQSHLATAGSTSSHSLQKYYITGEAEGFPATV
# Sequence of Agonist Androgen Response Element (ARE), AR (gene 367) (P10275 whole entry, looked up): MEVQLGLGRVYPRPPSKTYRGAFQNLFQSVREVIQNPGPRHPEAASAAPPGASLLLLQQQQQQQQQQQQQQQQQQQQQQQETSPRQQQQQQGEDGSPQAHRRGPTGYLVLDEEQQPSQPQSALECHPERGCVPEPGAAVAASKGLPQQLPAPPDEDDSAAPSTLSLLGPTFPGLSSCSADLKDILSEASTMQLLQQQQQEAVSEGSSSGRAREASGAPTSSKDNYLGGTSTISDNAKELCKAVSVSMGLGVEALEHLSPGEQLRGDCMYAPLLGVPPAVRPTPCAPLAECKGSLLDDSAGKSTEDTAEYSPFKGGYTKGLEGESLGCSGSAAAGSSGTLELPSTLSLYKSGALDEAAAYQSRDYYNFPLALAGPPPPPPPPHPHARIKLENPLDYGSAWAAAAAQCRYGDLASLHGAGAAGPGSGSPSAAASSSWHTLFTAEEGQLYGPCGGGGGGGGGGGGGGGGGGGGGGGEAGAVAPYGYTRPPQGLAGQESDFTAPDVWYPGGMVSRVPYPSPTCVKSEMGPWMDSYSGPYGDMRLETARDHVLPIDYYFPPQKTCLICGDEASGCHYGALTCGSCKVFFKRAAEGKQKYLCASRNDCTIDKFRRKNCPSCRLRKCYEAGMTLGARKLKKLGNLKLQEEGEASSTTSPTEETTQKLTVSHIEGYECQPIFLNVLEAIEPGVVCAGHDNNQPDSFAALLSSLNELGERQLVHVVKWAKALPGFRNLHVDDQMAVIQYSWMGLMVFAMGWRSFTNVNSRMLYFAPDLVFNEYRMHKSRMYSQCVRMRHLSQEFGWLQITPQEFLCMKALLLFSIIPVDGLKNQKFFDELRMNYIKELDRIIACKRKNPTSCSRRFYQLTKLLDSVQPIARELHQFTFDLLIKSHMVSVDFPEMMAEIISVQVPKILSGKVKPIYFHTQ
# Sequence of Peroxisome proliferator-activated receptor gamma (Homo sapiens) (P37231 whole entry, looked up, the tested form may be a part): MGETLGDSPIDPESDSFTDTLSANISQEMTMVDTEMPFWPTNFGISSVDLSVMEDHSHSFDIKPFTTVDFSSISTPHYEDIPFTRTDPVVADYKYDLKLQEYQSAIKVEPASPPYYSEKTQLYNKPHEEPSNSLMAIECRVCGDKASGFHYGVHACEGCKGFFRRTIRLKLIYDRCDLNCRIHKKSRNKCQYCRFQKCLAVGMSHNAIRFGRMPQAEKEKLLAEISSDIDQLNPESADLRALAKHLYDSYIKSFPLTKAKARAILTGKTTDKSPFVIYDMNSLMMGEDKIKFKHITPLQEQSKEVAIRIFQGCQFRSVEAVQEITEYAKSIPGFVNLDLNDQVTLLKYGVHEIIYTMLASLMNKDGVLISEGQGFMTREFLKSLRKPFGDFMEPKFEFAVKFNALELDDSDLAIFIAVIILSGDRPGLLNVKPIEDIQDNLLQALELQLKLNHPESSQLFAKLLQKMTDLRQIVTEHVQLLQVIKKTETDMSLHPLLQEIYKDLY
# Sequence of Bile acid receptor (Homo sapiens) (Q96RI1 whole entry, looked up, the tested form may be a part): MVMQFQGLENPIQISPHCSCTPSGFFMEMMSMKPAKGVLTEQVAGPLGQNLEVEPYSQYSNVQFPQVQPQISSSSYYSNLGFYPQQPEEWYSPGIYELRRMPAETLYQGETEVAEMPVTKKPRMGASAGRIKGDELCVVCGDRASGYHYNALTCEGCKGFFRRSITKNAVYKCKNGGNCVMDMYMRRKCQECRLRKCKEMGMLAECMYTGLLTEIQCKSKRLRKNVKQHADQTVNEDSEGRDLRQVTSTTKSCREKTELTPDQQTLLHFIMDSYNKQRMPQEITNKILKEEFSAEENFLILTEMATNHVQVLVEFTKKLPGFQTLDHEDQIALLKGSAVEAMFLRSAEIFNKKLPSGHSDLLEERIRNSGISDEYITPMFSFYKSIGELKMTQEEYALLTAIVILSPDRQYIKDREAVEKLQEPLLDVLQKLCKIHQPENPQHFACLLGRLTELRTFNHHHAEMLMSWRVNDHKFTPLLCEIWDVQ
SMILES,outcome [1],outcome [2],outcome [3],outcome [4],outcome [5],outcome [6],outcome [7],outcome [8],outcome [9],outcome [10],AC50 [6],AC50 [1],AC50 [3],AC50 [2]
CCCCCCCCCCO,inactive,inactive,inactive,inactive,inactive,inactive,inactive,inactive,,,,,,
CCCCN(CCCC)CCCC,inactive,inactive,inactive,inactive,inactive,inactive,,,inactive,,,,,
CCOc1ccc2c(c1)C(C)=CC(C)(C)N2,,inactive,inactive,,,inactive,inactive,inactive,inactive,inactive,,,,
COc1ccc(C)cc1N,,inactive,inactive,,,inactive,inactive,inactive,inactive,inactive,,,,
Cc1cccc(C)c1O,inactive,inactive,inactive,,,,inactive,inactive,,inactive,,,,
Clc1cc(Cl)c(Cl)cc1Cl,inactive,inactive,inactive,,,inactive,inactive,inactive,inactive,,,,,
CCCCCCCCCCC,inactive,inactive,inactive,,,inactive,inactive,inactive,inactive,,,,,
CCCCCCCC=O,inactive,inactive,inactive,,,inactive,inactive,inactive,inactive,,,,,
CCOC(=O)CCC(=O)OCC,inactive,inactive,inactive,,,inactive,inactive,inactive,inactive,,,,,
COCCOC[C@H](CC1(C(=O)NC2CCC(C(=O)O)CC2)CCCC1)C(=O)Oc1ccc2c(c1)CCC2 (stereo partly drawn),inactive,inactive,inactive,,,inactive,inactive,inactive,inactive,,,,,
O=C(N[C@@H](Cc1ccccc1)[C@@H](O)C(=O)N1C[C@@H](O)[C@@H](O)C1)c1cc2cc(Cl)ccc2[nH]1,inactive,inactive,inactive,,,inactive,inactive,inactive,inactive,,,,,
Oc1ccc2c(c1)OC[C@@H](N1CCC(O)(c3ccc(F)cc3)CC1)[C@H]2O,inactive,inactive,inactive,,,inactive,inactive,inactive,,,,,,
Cc1ccc(C(C)C)c(O)c1,inactive,inactive,inactive,,,inactive,inactive,inactive,inactive,,,,,
NS(=O)(=O)c1cc2c(cc1Cl)NCNS2(=O)=O,inactive,inactive,inactive,inactive,,inactive,inactive,inactive,inactive,,,,,
CCCCCCC(=O)OCC,inactive,inactive,inactive,,,inactive,inactive,inactive,,,,,,
CCCCc1ccc2c(n1)[C@@H](c1ccc(OC)cc1C[C@H](C)C(=O)O)[C@H](C(=O)O)[C@H]2c1ccc2c(c1)OCO2,inactive,inactive,inactive,inactive,,inactive,inactive,inactive,inactive,,,,,
CC(=O)OCCOCCOCCOC(C)=O,inactive,inactive,inactive,,inactive,inactive,inactive,inactive,inactive,,,,,
O=[N+]([O-])C(CO)(CO)CO,inactive,inactive,inactive,,,inactive,inactive,inactive,inactive,,,,,
C1CCC(SSC2CCCCC2)CC1,inactive,inactive,inactive,,,inactive,inactive,inactive,inactive,,79.5 µM (active),,,
CCCCCCCCCCCCCO,inactive,inactive,inactive,,,inactive,inactive,inactive,inactive,,67.5 µM (active),,,
O=c1c(O)c(-c2ccc(O)c(O)c2)oc2cc(O)cc(O)c12,,inactive,,,,inactive,inactive,inactive,inactive,,,19.2 µM (active),23.4 µM (active),
Cc1c(C(=O)O)c(O)cc2c1C(=O)c1c(O)c([C@@H]3O[C@H](CO)[C@@H](O)[C@H](O)[C@H]3O)c(O)c(O)c1C2=O,inactive,inactive,inactive,inactive,,inactive,inactive,inactive,inactive,,50 µM (active),,,
CCCCOC(=O)CCCCCCCCC(=O)OCCCC,inactive,inactive,inactive,,,inactive,inactive,inactive,inactive,,,,,
CC(C)c1ccc(C(=O)N=C(N)N)cc1S(C)(=O)=O,inactive,inactive,inactive,,,inactive,inactive,inactive,inactive,,,,,
COC(=O)c1ccc(O)cc1,inactive,inactive,inactive,,,,inactive,inactive,inactive,,,,,
CCCCC(CC)COC(=O)CC(C(=O)OCC(CC)CCCC)S(=O)(=O)O (stereo not drawn),inactive,,,,,inactive,inactive,inactive,,,,,21.3 µM (active),22.8 µM (active)
C[Si]1(C)O[Si](C)(C)O[Si](C)(C)O[Si](C)(C)O1,inactive,inactive,inactive,inactive,,inactive,inactive,inactive,inactive,,,,,
